Screening data from PubChem.
GalR3 antagonist = blocks the human galanin receptor 3 | HEK293 GalR3-CNG cAMP membrane potential fluorescence; galR3 body fused to GalR1 C-terminus | hit rate 0.44% among 360,000 | inhibition, % at 3 µM;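 active means inhibition above the screen-wide average plus 3 SD, cut at about 13% in these data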;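 further: forskolin and galanin both at EC90 stimulate the cells; cAMP rise reported by CNG channel membrane potential dye signal; 0% = forskolin plus galanin with DMSO and 100% = forskolin alone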
SRC1 inh = inhibitors of human steroid receptor coactivator 1 (SRC1) | Q15788 | HEK293 GAL4-SRC1 luciferase reporter, luminescence | inhibition, % at 3.6 µM | hit rate 0.12% among 360,000 | AID 588354;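 active means inhibition above the campaign mean plus 3 SD, with each screening campaign given its own cutoff, cut at about 60% in these data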;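 further: 0% = DMSO treated cells and 100% = gossypol at 36 µM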
NR5A2 inv ag = NR5A2 inverse agonism in reporter assay. inhibition, % at 3.6 µM. hit rate 0.13% among 360,000. O00482. HEK293T StAR-luciferase reporter, LRH-1 transfected, 24 h. AID 602396;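 active means inhibition above the mean inhibition of all tested compounds plus 3 SD, cut at about 73% in these data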;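 further: 0% = DMSO wells and 100% = reporter-only cells lacking LRH-1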
NCOA3 inh = inhibits human SRC3 coactivator; Q9Y6Q9; HEK293 GAL4-SRC3 luciferase reporter, luminescence; inhibition, % at 3.6 µM; hit rate 0.17% among 360,000;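 active means inhibition above a per-campaign cutoff, the mean of all compounds plus 3 SD, cut at about 60% in these data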;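 further: 0% = DMSO-treated cells and 100% = gossypol-treated cells at 36 µM; higher means less SRC3-driven luciferase light from the GAL4 reporter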
NR2F2 inh = blocks human COUP-TFII nuclear receptor | P24468 | HEK293T NGFI-A luciferase reporter, luminescence | inhibition, % at 8.6 µM | hit rate 0.7% among 370,000 | AID 686940;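 active means inhibition above a per-plate cutoff, mean inhibition of test wells between control levels plus 3 SD, cut at about 38% in these data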;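 further: cells cotransfected with COUP-TFII expression vector driving the NGFI-A reporter; 0% = median of COUP-TF2 test wells and 100% = reporter-only cells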
Target sequence (P24468 whole entry, looked up): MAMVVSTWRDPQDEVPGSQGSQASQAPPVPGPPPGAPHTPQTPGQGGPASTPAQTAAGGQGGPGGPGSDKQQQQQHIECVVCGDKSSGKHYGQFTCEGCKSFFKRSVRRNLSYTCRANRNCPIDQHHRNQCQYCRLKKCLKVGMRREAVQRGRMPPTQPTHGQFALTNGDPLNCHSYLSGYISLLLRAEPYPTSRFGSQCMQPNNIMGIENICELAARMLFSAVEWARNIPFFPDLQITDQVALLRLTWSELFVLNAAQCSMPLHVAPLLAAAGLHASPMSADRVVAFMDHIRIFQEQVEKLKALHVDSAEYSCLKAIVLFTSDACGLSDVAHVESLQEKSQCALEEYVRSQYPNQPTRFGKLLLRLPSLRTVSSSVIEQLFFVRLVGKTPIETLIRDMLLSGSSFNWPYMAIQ
NCOA2 inhibitor = human SRC2 (NCOA2) inhibition | Q15596 | hit rate 0.17% among 370,000 | inhibition, % at 9 µM | HEK293 GAL4-SRC2 luciferase reporter, luminescence;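 active means inhibition above the mean inhibition of all tested compounds plus 3 SD, set per campaign, cut at about 52% in these data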;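 further: 0% = DMSO treated cells and 100% = cells given Gossypol at 36 µM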
GalR3 conf = confirmation of human galanin receptor 3 antagonists. hit rate 59% among 1,600. shares compounds with GalR3 antagonist. HEK293 GalR3 CNG cAMP biosensor, membrane potential fluorescence; galR3 fused to GalR1 carboxy tail; challenged with forskolin and galanin at EC90. inhibition, % at 3 µM;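 active means inhibition above the primary screen's cutoff, the mean inhibition of all screened compounds plus 3 SD, cut at about 13% in these data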;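 further: 0% = forskolin plus galanin and 100% = forskolin alone with DMSO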
CNG parental = acts as nonspecific agonist in parental HEK-CNG cells; shares compounds with GalR3 antagonist; HEK293-CNG parental cells, cAMP membrane potential fluorescence; normalised: DMSO wells 0%, forskolin wells 100%; activation, % at 3 µM; hit rate 10% among 1,600; in the data active means activation above about 1.3%
Gal4-VP16 ctr = inhibits VP16 reporter, flagging COUP-TFII antagonist hits. shares compounds with NR2F2 inh. HEK293 Gal4-VP16 luciferase reporter, luminescence. inhibition, % at 8.5 µM. hit rate 25% among 2,500; in the data active means inhibition above about 13%
NR2F2 inh conf = confirmation of human COUP-TFII (NR2F2) inhibitors; shares compounds with NR2F2 inh; HEK293 NGFI-A luciferase reporter, luminescence; inhibition, % at 8.5 µM; hit rate 45% among 2,500;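 active means mean inhibition over three repeats above a set limit taken from the earlier primary screen, cut at about 38% in these data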;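 further: 100% = cells given the luciferase reporter alone without the COUP-TF2 vector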
Starred values were filed as active, the others as inactive; . = not tested or not shown. An excerpt weighted towards active compounds, which were near 1.1% of everything screened.

SMILES	GalR3 antagonist	SRC1 inh	NR5A2 inv ag	NCOA3 inh	NR2F2 inh	NCOA2 inhibitor	GalR3 conf	CNG parental	Gal4-VP16 ctr	NR2F2 inh conf
O=C(Nc1nnc(-c2cccnc2)s1)c1cnc2ccccc2c1	.	.	.	.	-38.1	-43.2	.	.	.	.
Cc1cccc(C)c1NC(=O)N1CCN(c2nc3ccccc3s2)CC1	39.3*	14.6	8.0	28.3	47.9*	12.2	2.4	-0.4	-14.1	26.1
Cc1cc(OCC(=O)Nc2ccncc2)cc(C)c1Br	64.9*	19.4	34.5	21.0	58.0*	-0.7	61.9*	-0.1	-3.4	36.6
CC(=O)c1c(C)[nH]c(C(=O)OCC(=O)Nc2cc(S(=O)(=O)N3CCCC3)ccc2Cl)c1C	-8.4	22.8	34.1	31.5	-18.6	2.3	.	.	.	.
O=C(COc1ccc2ccccc2c1)Nc1ccncc1	66.2*	-19.5	9.2	3.3	47.4*	-25.0	72.8*	-0.5	-24.1	8.0
CS(=O)(=O)c1ccc(NC(=O)C2CCCN(C(=O)c3ccc(Cl)cc3)C2)cc1 (stereo not drawn)	-1.4	9.8	10.4	13.4	7.9	-7.9	.	.	.	.
COc1ccc(CN2CCN(C(=O)c3ccc(S(=O)(=O)N4CCCCCC4)cc3)CC2)cc1	26.5*	24.9	26.9	21.4	62.6*	-33.8	90.4*	-0.6	3.0	48.1*
COc1ccc(C=Nn2c(-c3ccccc3F)n[nH]c2=S)cc1OCc1ccccc1	.	.	.	.	-63.7	-12.0	.	.	.	.
CN(c1ccc(C(=O)Nc2ccc(S(=O)(=O)N3CCCC3)cc2)cc1)S(C)(=O)=O	93.5*	5.3	28.6	25.2	46.7*	30.5	95.4*	0.0	-3.5	11.0
O=C(COc1ccc(Br)cc1)Nc1ccncc1	-0.9	6.0	21.4	3.1	-4.7	-5.8	.	.	.	.
CCOc1ccc2[nH]c3c(NCCCOC)ncnc3c2c1	2.5	-23.0	-39.5	-31.8	-4.4	-87.0	.	.	.	.
COc1ccc(OC)c(S(=O)(=O)N2CCCC(c3noc(-c4ccc(C)cc4)n3)C2)c1 (stereo not drawn)	.	.	.	.	4.7	9.9	.	.	.	.
C=CCN1C(C(=O)OCC)CSCCS1(=O)=O (stereo not drawn)	-1.2	.	.	.	6.1	-2.1	.	.	.	.
COc1ccc2[nH]c(C(=O)O)c(NS(=O)(=O)c3ccc(Cl)s3)c2c1	-5.0	-1.5	4.5	9.9	-2.6	-11.6	.	.	.	.
CCOC(=O)c1cnc(-n2nc(C)cc2C)nc1NC1CCCCC1	33.9*	11.6	19.0	5.1	76.6*	23.0	73.4*	6.8*	-2.1	72.1*
COc1cccc(-c2[nH]nc3c2C(c2ccoc2)C(C#N)=C(N)O3)c1 (stereo not drawn)	7.0	10.8	1.4	11.7	19.2	3.9	.	.	.	.
COc1ccc(NC(=O)C2CCN(S(=O)(=O)c3ccc4c(c3)NC(=O)C(C)S4)CC2)cc1 (stereo not drawn)	0.9	6.2	3.0	-16.4	14.3	13.9	.	.	.	.
CC1CCCN(S(=O)(=O)c2cc(C(=O)NCCc3ccc(S(N)(=O)=O)cc3)ccc2Cl)C1 (stereo not drawn)	75.4*	6.7	33.0	19.8	63.9*	31.5	15.2*	-0.8	7.4	39.0*
O=C(Nc1ccc(Oc2ccccc2)cc1)c1csc([C@H]2C[C@H](O)[C@@H](CO)O2)n1	83.8*	11.4	44.5	10.2	76.9*	17.3	109.4*	-0.9	-4.5	61.1*
Cc1ccccc1Cn1c(C)nc2ccccc21	60.2*	31.0	37.0	23.6	47.5*	35.0	103.5*	0.0	3.4	46.1*
